We go through eleven compounds from the supplement of paper PMC9694430.

Holding throughout (test): thermal shift delta Tm vs DMSO control; higher = stronger stabilization (binding)
Common to all, as to settings: 12.5 µM; protein concentration 2 µM

In one assay the test system is LOC_OS01G01410-cb001. Summed up: (§1)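 The melting temperature shift given here is a triplicate mean, measured against protein that received only DMSO. Melting temperatures came from Boltzmann fits of differential scanning fluorimetry data on E. coli-expressed, purified rice kinase domain constructs. Each 19.5 μl well contained 2 μM kinase, 100 mM potassium phosphate pH 7.5, 150 mM NaCl, 10% glycerol, 5 × SYPRO Orange and compound in DMSO. Plates were scanned from 25°C to 95°C at 0.05°C/s.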

In a further assay the test system is LOC_OS01G02750-cb003. Summed up: as §1
A further assay concerns LOC_OS01G10900-cb004. Summed up: as §1
The next assay deals with LOC_OS01G13800-cb001. Summed up: as §1
The test system of another assay is LOC_OS01G14860-cb001. Summed up:
as §1

For another assay, the system named is LOC_OS01G21960-cb002. The gist of the method:
as §1

A further assay relates to LOC_OS01G39600-cb002. The gist of the method: as §1
Another assay relates to LOC_OS01G48390-cb002. Summed up:
as §1

The subject of the next assay is LOC_OS01G51400-cb002. The gist of the method: as §1
The next assay relates to T1, LOC_OS01G52050-cb004.
T1 sequence (whole entry): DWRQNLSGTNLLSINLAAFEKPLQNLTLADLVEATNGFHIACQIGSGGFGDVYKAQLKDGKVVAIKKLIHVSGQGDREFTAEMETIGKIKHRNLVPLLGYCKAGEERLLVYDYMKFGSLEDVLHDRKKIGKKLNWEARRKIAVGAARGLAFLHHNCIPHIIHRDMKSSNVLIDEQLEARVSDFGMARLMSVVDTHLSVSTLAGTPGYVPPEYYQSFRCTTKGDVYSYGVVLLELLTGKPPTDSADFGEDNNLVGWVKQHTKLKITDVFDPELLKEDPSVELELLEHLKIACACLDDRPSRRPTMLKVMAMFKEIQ
The gist of the method:
as §1

As to `CN1CCN(S(=O)(=O)c2ccc(-c3cnc(N)c(C(=O)Nc4cccnc4)n3)cc2)CC1`, the “thermal shift delta Tm” value with LOC_OS01G01410-cb001 amounted to 4.52 °C; in the assay with LOC_OS01G02750-cb003 it was 1.3 °C; with LOC_OS01G10900-cb004, 0.3 °C; with LOC_OS01G13800-cb001, 0.58 °C; in the assay on LOC_OS01G14860-cb001 it was 7.62 °C; in the assay on LOC_OS01G21960-cb002 it was 1.87 °C. In addition, the “thermal shift delta Tm” value in the assay on LOC_OS01G39600-cb002 is 0.71 °C; with LOC_OS01G48390-cb002, 0.96 °C; in the assay with LOC_OS01G51400-cb002, -0.02 °C; in the assay on LOC_OS01G52050-cb004, 1.17 °C.

With `CC(C)NC[C@@H](C(=O)N1CCN(c2ncnc3c2[C@H](C)C[C@H]3O)CC1)c1ccc(Cl)cc1` [Ipatasertib (GDC-0068)], the “thermal shift delta Tm” value came to 0.15 °C with LOC_OS01G01410-cb001; 0.42 °C with LOC_OS01G02750-cb003; 0.03 °C with LOC_OS01G10900-cb004; 0.07 °C in the assay with LOC_OS01G13800-cb001; 0.06 °C with LOC_OS01G14860-cb001; 0.43 °C in the assay with LOC_OS01G21960-cb002. For the same compound, the “thermal shift delta Tm” value in the assay with LOC_OS01G39600-cb002 is 0.77 °C; with LOC_OS01G48390-cb002 it was -0.11 °C; with LOC_OS01G51400-cb002 it was 0.32 °C; with LOC_OS01G52050-cb004, 0.26 °C.

With `COc1cc2c(Nc3ccc(NC(=O)c4ccccc4)cc3)ncnc2cc1OCCCN1CCOCC1`, the “thermal shift delta Tm” value is 2.69 °C in the assay with LOC_OS01G01410-cb001; 0.98 °C in the assay with LOC_OS01G02750-cb003; -0.03 °C in the assay on LOC_OS01G10900-cb004; 0.65 °C with LOC_OS01G13800-cb001; 0.52 °C with LOC_OS01G14860-cb001; 0.26 °C in the assay with LOC_OS01G21960-cb002. Besides, the “thermal shift delta Tm” value with LOC_OS01G39600-cb002 came to 1.98 °C; in the assay with LOC_OS01G48390-cb002 it was 0.89 °C; with LOC_OS01G51400-cb002, 0.34 °C; with LOC_OS01G52050-cb004, 0.94 °C.

Take `O=C1NC(=O)C(c2ccccc2[N+](=O)[O-])=C1Nc1ccc(O)c(Cl)c1`: the “thermal shift delta Tm” value in the assay on LOC_OS01G01410-cb001 is 0.62 °C; in the assay with LOC_OS01G02750-cb003, -1.98 °C; in the assay with LOC_OS01G10900-cb004, 0.16 °C; with LOC_OS01G13800-cb001, 0.72 °C; in the assay on LOC_OS01G14860-cb001 it was 0.92 °C; in the assay with LOC_OS01G21960-cb002, 1.43 °C. The “thermal shift delta Tm” value in the assay with LOC_OS01G39600-cb002 was -0.46 °C; in the assay on LOC_OS01G48390-cb002, 0.67 °C; in the assay on LOC_OS01G51400-cb002 it was 0.04 °C; in the assay on LOC_OS01G52050-cb004, -0.24 °C.

Take `Cc1cc(CN2CCN(c3c(Br)cnc4nc(-c5ccc(N6CCN(C)CC6)cc5)[nH]c34)CC2)no1`: the “thermal shift delta Tm” value in the assay with LOC_OS01G01410-cb001 was determined as 4.15 °C; in the assay on LOC_OS01G02750-cb003 it was 1.45 °C; in the assay with LOC_OS01G10900-cb004 it was 1.57 °C; in the assay on LOC_OS01G13800-cb001, 0.82 °C; with LOC_OS01G14860-cb001 it was 0.83 °C; with LOC_OS01G21960-cb002, 2.01 °C. Also, the “thermal shift delta Tm” value is 4.92 °C in the assay on LOC_OS01G39600-cb002, 3.13 °C with LOC_OS01G48390-cb002, 0.84 °C with LOC_OS01G51400-cb002 and 0.67 °C in the assay with LOC_OS01G52050-cb004.

On to `CC(C)n1ncnc1-c1cn2c(n1)-c1ccc(O[C@@H](C)C(N)=O)cc1OCC2`, for which the “thermal shift delta Tm” value in the assay on LOC_OS01G01410-cb001 amounted to 0.47 °C; in the assay on LOC_OS01G02750-cb003, 1.25 °C; with LOC_OS01G10900-cb004, 0.08 °C; with LOC_OS01G13800-cb001 it was 0.67 °C; in the assay on LOC_OS01G14860-cb001, 0.28 °C; in the assay on LOC_OS01G21960-cb002, 0.8 °C. Further, the “thermal shift delta Tm” value amounted to 0.74 °C in the assay on LOC_OS01G39600-cb002, 0.6 °C in the assay on LOC_OS01G48390-cb002, 0.1 °C in the assay on LOC_OS01G51400-cb002 and 0.31 °C in the assay with LOC_OS01G52050-cb004.

For `O=C(O)c1ccc2c(c1)nc(Nc1cccc(Cl)c1)c1ccncc12` [Silmitasertib (CX-4945)], the “thermal shift delta Tm” value was 0.84 °C in the assay on LOC_OS01G01410-cb001; 2.8 °C in the assay on LOC_OS01G02750-cb003; 1.54 °C in the assay on LOC_OS01G10900-cb004; 0.77 °C in the assay on LOC_OS01G13800-cb001; 2.7 °C in the assay on LOC_OS01G14860-cb001; 2.28 °C in the assay with LOC_OS01G21960-cb002. Besides, the “thermal shift delta Tm” value in the assay with LOC_OS01G39600-cb002 is 6.15 °C; with LOC_OS01G48390-cb002 it was 0.06 °C; with LOC_OS01G51400-cb002, 0.3 °C; in the assay with LOC_OS01G52050-cb004 it was 2.54 °C.

Regarding `Cc1nc(-c2cn3c(n2)-c2ccc(-c4cnn(C(C)(C)C(N)=O)c4)cc2OCC3)n(C(C)C)n1` [Taselisib (GDC 0032)], the “thermal shift delta Tm” value in the assay with LOC_OS01G01410-cb001 was 2.11 °C; in the assay on LOC_OS01G02750-cb003, -0.1 °C; with LOC_OS01G10900-cb004, 0.24 °C; with LOC_OS01G13800-cb001 it was 0.32 °C; in the assay with LOC_OS01G14860-cb001, -0.05 °C; in the assay on LOC_OS01G21960-cb002 it was 0.03 °C. Besides, the “thermal shift delta Tm” value in the assay with LOC_OS01G39600-cb002 is -0.05 °C; in the assay on LOC_OS01G48390-cb002, 0.45 °C; in the assay on LOC_OS01G51400-cb002, 0.03 °C; in the assay with LOC_OS01G52050-cb004 it was 0.13 °C.

Regarding `CC(C)c1cnn2c(NCc3ccccc3)cc(NCCCCCCN)nc12`, the “thermal shift delta Tm” value was 0.34 °C in the assay on LOC_OS01G01410-cb001; 0.13 °C with LOC_OS01G02750-cb003; 0.11 °C with LOC_OS01G10900-cb004; -0.23 °C in the assay with LOC_OS01G13800-cb001; 0.11 °C in the assay with LOC_OS01G14860-cb001; 0.56 °C in the assay on LOC_OS01G21960-cb002. For the same compound, the “thermal shift delta Tm” value with LOC_OS01G39600-cb002 was -0.29 °C; with LOC_OS01G48390-cb002, 0.09 °C; in the assay with LOC_OS01G51400-cb002 it was -0.21 °C; in the assay with LOC_OS01G52050-cb004, 0.18 °C.

For the compound `COCC(=O)NC/C=C/c1ccc2ncnc(Nc3ccc(Oc4ccc(C)nc4)c(C)c3)c2c1`, the “thermal shift delta Tm” value in the assay with LOC_OS01G01410-cb001 is 1.96 °C; with LOC_OS01G02750-cb003, 0.21 °C; in the assay on LOC_OS01G10900-cb004 it was 0.42 °C; in the assay on LOC_OS01G13800-cb001, 0.2 °C; in the assay with LOC_OS01G14860-cb001, 0.11 °C; in the assay on LOC_OS01G21960-cb002, -0.07 °C. Also, the “thermal shift delta Tm” value in the assay on LOC_OS01G39600-cb002 is 1.61 °C; in the assay with LOC_OS01G48390-cb002, 0.4 °C; in the assay on LOC_OS01G51400-cb002, 0.03 °C; with LOC_OS01G52050-cb004 it was 0.35 °C.

For `COc1nccc(-c2c(-c3ccc(F)cc3)ncn2C2CCC(O)CC2)n1` (stereo not given), the “thermal shift delta Tm” value is -0.16 °C in the assay on LOC_OS01G01410-cb001; 1.24 °C in the assay with LOC_OS01G02750-cb003; -0.06 °C with LOC_OS01G10900-cb004; 0.22 °C in the assay with LOC_OS01G13800-cb001; -0.06 °C with LOC_OS01G14860-cb001; 0.69 °C with LOC_OS01G21960-cb002. The “thermal shift delta Tm” value with LOC_OS01G39600-cb002 was -0.45 °C; with LOC_OS01G48390-cb002, 0.16 °C; in the assay on LOC_OS01G51400-cb002, 0.24 °C; in the assay with LOC_OS01G52050-cb004, 0.27 °C.
